Experimental data reported in PubChem BioAssay AID651718 (The Scripps Research Institute Molecular Screening Center, 2012).
Screen size: about 360,000 compounds; about 2,700 (0.75%) were called active. The sample as a whole holds a higher share of actives than the screen did. Unmarked numbers belong to inactive results. Cut-off read from the data, not from the text of the source: active = inhibition above about 4.5%; inactive = the rest.

The compounds below were run on Methionine sulfoxide reductase A (Bos taurus) (assay: bovine MsrA enzyme inhibitors, primary screen, biochemical, absorbance, HTS (AID 651718;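 note: 0% = vehicle wells with enzyme and 100% = reference inhibitor wells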)). Details: purified bovine MsrA, absorbance read-out; at 15.5 µM; hits give high values.
For `NC(=S)NN=Cc1ccc(OC(=O)COc2cc(Cl)c(Cl)cc2Cl)cn1`, the inhibition was 4.84% (active). Work on `Oc1c(C(c2ccco2)N2CCC3(CC2)OCCO3)sc2ncnn12` (stereo not given) yielded an inhibition of 1.08%. For `COC(=O)[C@H](CC(C)C)NS(=O)(=O)c1c(F)cccc1F`, the inhibition was 1.4%. `CCCCCCCCN1C(=O)[C@@H](CC(=O)NCc2ccccc2)C[C@@]2(C(=O)OC)C1=C[C@H](C(C)(C)C)O[C@@H]2C` gave an inhibition of 0.32%. In the case of `COc1cc2cc(C(=O)N/N=C/c3cccc(OC)c3OC)[nH]c2cc1OC`, the inhibition is reported as 5.39% (active). `CCCCC(=O)Nc1ccccc1N1CCN(c2ccc(F)cc2)CC1` was tested, and the inhibition was -1.12%. In the case of `COCCNC(=S)N(C)[C@H]1C[C@H]2c3[nH]c4ccccc4c3CCN2C[C@H]1[C@H](C)O`, the inhibition is reported as 0.16%. Work on `CC1(C)OC(=O)C2=C(CC(CCc3ccccc3)OC2c2ccc(Cl)cc2)O1` (stereo not given) yielded an inhibition of 0.43%. `COc1ccc(C2=NS(=O)(=O)N(C)C(C(=O)NC(C)c3ccccc3)=C2)cc1` (stereo not given) showed an inhibition of 4.29%. In the case of `Cc1c(C(=O)N2CCCc3ccccc32)oc2ccccc12`, the inhibition is reported as 10.3% (active). For `CCN(c1ccccc1)S(=O)(=O)c1ccc2[nH]c(=O)[nH]c2c1`, the inhibition was 2.53%. For `CC(=O)N1C[C@@H](CO)[C@@H](N(C)C(=O)C(C)(C)C)C[C@H]1c1ccccc1Br`, the inhibition was 0.66%. `CCCCN1C(=O)C(CC(=O)NCc2cccs2)CC(C(=O)N2CCOCC2)=C1C` (stereo not given) was tested, and the inhibition was 0.14%. `COc1ccc(C2/C(=C(/O)c3ccccc3)C(=O)C(=O)N2C)c(OC)c1` (stereo not given) was tested, and the inhibition was 4.89% (active). `O=C(NCc1ccccc1)[C@@H]1CCCN1C(=O)[C@@H](NS(=O)(=O)c1ccc(F)cc1F)C1CCCCC1` gave an inhibition of 0.41%. In the case of `O=C(N/N=C/c1ccc2c(c1)OCO2)c1ccc(Cn2cc([N+](=O)[O-])cn2)o1`, the inhibition is reported as 6.14% (active). With `CCc1nnc(NS(=O)(=O)c2ccc(NC(=O)c3cccc(OC(F)(F)C(F)F)c3)cc2)s1` the inhibition was -0.35%. In the case of `O=C(O)c1ccc(N/N=C/c2cn(-c3ccccc3)nc2-c2cccs2)cc1`, the inhibition is reported as 8.7% (active). Work on `O=C(NN=Cc1ccco1)C(=O)Nc1ccc(Cl)c([N+](=O)[O-])c1` yielded an inhibition of -0.74%. `COc1ccc(C2/C(=C(/O)c3ccccc3)C(=O)C(=O)N2c2ncccn2)cc1OC` (stereo not given) showed an inhibition of 1.66%. In the case of `COc1ccc(/C=N\NC(=O)c2sc(N)nc2C)cc1OC`, the inhibition is reported as 7.88% (active). Work on `COC(=O)Cc1nnn2c1[C@H](C)[C@@H](OC)c1cc(Br)ccc1-2` yielded an inhibition of 0.56%. Compound `CN(CCO)c1ccc(/C=N/Nc2nncc3ccccc23)cc1` has an inhibition of 2.64%. In the case of `Cc1cc(C)nc(S/C=C/C(=O)c2ccccc2)n1`, the inhibition is reported as 5.17% (active). `CCCCc1cc(=O)oc2cc(C)cc(OCc3nn[nH]n3)c12` gave an inhibition of 2.46%. `CCOC(=O)C(C)n1cnc2c(nnn2-c2ccc(F)cc2)c1=O` (stereo not given) gave an inhibition of -0.86%. `COC(=O)C1=C(C)N(Cc2cccc(C(F)(F)F)c2)C(=NCc2cccc(C(F)(F)F)c2)NC1c1ccccc1C(F)(F)F` (stereo not given) gave an inhibition of -1.33%. For `Cn1ccs/c1=N\S(=O)(=O)c1ccc(C(C)(C)C)cc1`, the inhibition was -0.4%. `OC(c1ccccc1)(c1ccccc1)C1CCN(CCCOc2ccc(-c3ccsc3)cc2)CC1` was tested, and the inhibition was 0.25%. Compound `COc1ccc(C2=CN(Cc3ccccc3)C(c3ccc(OC)cc3)CC2=O)cc1` (stereo not given) has an inhibition of -0.65%. For `COc1ccc(C2C(C(C)=O)=C(O)C(=O)N2CCc2c[nH]c3ccccc23)cc1` (stereo not given), the inhibition was 2.78%. Work on `Cc1nc(NC(=O)C(C)(C)C)sc1[N+](=O)[O-]` yielded an inhibition of 0.16%. Compound `CC[C@H](C)[C@H]1CNC(=O)C(=O)N1CC1CCN(CCc2ccc(OC)c(OC)c2)CC1` has an inhibition of -0.53%. In the case of `Cc1ccc(S(=O)(=O)NCCC(c2ccccc2)c2ccccc2)cc1C(=O)O`, the inhibition is reported as 0%. With `COc1ccccc1Oc1ccc(N/C=C2/CCCC2=O)cc1` the inhibition was 1.18%. In the case of `COc1ccccc1-c1n[nH]c2c1[C@H](C)CC[C@H]2C(C)C`, the inhibition is reported as 12.6% (active). Compound `CC1(C)CC(=O)C=C(c2ccc3ncccc3c2)C1` has an inhibition of 0.6%. With `COC(=O)c1ccc(OC(=O)c2cnccn2)cc1` the inhibition was 0.63%. For `COCC1CCN(C(=O)C2CCC(=O)N(CC3CCCCC3)C2)CC1` (stereo not given), the inhibition was -0.21%. `CCOC(=O)c1c(NC(=S)NC(=O)/C=C/c2cccs2)sc(C)c1C` gave an inhibition of -0.71%. With `COC(=O)Cc1nnn2c1[C@H](C)[C@H](c1ccccc1[N+](=O)[O-])OCC2` the inhibition was 0.24%. `O=C(Nc1ccccc1N1CCOCC1)c1ccncc1` was tested, and the inhibition was 1.2%. With `CNC(=O)/C(=C\C=C\c1ccccc1)NC(=O)c1ccc([N+](=O)[O-])cc1` the inhibition was 5.69% (active). Compound `COc1cc(/C=N/NC(=O)Nc2ccccc2)ccc1OCCOc1ccccc1C` has an inhibition of 0.83%. For `COC(=O)c1cc2c(c3c4cc(F)ccc4n(S(=O)(=O)c4ccccc4)c13)C(=O)N(Cc1ccccc1OC)C2`, the inhibition was 1.35%. `Cn1c(=O)c2c(nc(N/N=C/c3cccs3)n2Cc2ccc(Br)cc2)n(C)c1=O` gave an inhibition of -0.37%. `O=S(=O)(c1cccs1)N1CCCc2nc(-c3ccc(Br)cc3)ccc21` was tested, and the inhibition was 0.56%. With `CCC(=O)c1ccc(OC(=O)/C=C/c2cc(OC)c(OC)c(OC)c2)cc1` the inhibition was 1.16%. In the case of `O=C(N/N=C/C=C/c1ccco1)c1cccs1`, the inhibition is reported as 5.18% (active). In the case of `CC(C)C[C@H](NC(=O)CC1CCCC1)C(=O)N1CCC[C@H]1C(=O)NCc1ccccc1`, the inhibition is reported as 0.9%. With `O=C(NC(Cc1c[nH]c2ccccc12)C(=O)N/N=C/c1ccc(Br)cc1)c1cccs1` (stereo not given) the inhibition was 1.85%. With `CCCCCCc1cc2cc(-c3nnc(-c4cccc(OC)c4)o3)c(=O)oc2cc1O` the inhibition was -0.59%. `COc1ccc(/C=C(/NC(=O)c2ccccc2)C(=O)Nc2cccc(C(=O)O)c2)cc1` gave an inhibition of 1.96%. Work on `C=CCNC(=S)NNC(=O)c1ccc(Br)o1` yielded an inhibition of -0.22%. Compound `Cc1ccccc1N/N=C/c1ccc(N2CCOCC2)cc1` has an inhibition of 1.63%. `COC(=O)C(C(=O)OC)c1ccccc1NS(=O)(=O)c1cccc2ccccc12` was tested, and the inhibition was -0.65%. For `Oc1oc(-c2ccccc2Br)nc1/C=N/c1ccccn1`, the inhibition was 2.4%. In the case of `Fc1ccccc1/C=N/Nc1cc(N2CCCCC2)ncn1`, the inhibition is reported as 1.96%. For `COc1ccc(-c2ccc(Nc3ccc(S(=O)(=O)N4CCCC4)cc3)nn2)cc1OC`, the inhibition was 5.88% (active). Work on `CCn1ncc(Br)c1C(=O)Nc1cc(C)ccc1F` yielded an inhibition of 0.75%.
